# ± gives the standard deviation of the averaged measurements. About 6,500 targets were measured; listed, in parts, are those with the largest changes and a random draw of the rest.
# Compound: Nc1ncnc2c1ncn2[C@@H]1O[C@H](COP(=O)(O)OP(=O)(O)OP(=O)(O)O)[C@@H](O)[C@H]1O [adenosine triphosphate]
# Experiment: NP40-soluble protein abundance relative to vehicle (solubility fold change) (ratio); higher = more soluble protein in presence of ATP
# Outline: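 Eight concentrations, 0.1 to 10 mM, were tested on Jurkat crude lysate for 10 min at room temperature and then 3 min at 37 °C, in three independent experiments. The lysate was solubilised with 0.8% NP40 and benzonase, ultracentrifuged, and the supernatant TMT-labelled for LC-MS/MS. Each value is the fold change against the detergent-processed vehicle in its own replicate, from vsn-normalised intensities.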
# UniProt A7KAX9, sequence (A7KAX9 whole entry): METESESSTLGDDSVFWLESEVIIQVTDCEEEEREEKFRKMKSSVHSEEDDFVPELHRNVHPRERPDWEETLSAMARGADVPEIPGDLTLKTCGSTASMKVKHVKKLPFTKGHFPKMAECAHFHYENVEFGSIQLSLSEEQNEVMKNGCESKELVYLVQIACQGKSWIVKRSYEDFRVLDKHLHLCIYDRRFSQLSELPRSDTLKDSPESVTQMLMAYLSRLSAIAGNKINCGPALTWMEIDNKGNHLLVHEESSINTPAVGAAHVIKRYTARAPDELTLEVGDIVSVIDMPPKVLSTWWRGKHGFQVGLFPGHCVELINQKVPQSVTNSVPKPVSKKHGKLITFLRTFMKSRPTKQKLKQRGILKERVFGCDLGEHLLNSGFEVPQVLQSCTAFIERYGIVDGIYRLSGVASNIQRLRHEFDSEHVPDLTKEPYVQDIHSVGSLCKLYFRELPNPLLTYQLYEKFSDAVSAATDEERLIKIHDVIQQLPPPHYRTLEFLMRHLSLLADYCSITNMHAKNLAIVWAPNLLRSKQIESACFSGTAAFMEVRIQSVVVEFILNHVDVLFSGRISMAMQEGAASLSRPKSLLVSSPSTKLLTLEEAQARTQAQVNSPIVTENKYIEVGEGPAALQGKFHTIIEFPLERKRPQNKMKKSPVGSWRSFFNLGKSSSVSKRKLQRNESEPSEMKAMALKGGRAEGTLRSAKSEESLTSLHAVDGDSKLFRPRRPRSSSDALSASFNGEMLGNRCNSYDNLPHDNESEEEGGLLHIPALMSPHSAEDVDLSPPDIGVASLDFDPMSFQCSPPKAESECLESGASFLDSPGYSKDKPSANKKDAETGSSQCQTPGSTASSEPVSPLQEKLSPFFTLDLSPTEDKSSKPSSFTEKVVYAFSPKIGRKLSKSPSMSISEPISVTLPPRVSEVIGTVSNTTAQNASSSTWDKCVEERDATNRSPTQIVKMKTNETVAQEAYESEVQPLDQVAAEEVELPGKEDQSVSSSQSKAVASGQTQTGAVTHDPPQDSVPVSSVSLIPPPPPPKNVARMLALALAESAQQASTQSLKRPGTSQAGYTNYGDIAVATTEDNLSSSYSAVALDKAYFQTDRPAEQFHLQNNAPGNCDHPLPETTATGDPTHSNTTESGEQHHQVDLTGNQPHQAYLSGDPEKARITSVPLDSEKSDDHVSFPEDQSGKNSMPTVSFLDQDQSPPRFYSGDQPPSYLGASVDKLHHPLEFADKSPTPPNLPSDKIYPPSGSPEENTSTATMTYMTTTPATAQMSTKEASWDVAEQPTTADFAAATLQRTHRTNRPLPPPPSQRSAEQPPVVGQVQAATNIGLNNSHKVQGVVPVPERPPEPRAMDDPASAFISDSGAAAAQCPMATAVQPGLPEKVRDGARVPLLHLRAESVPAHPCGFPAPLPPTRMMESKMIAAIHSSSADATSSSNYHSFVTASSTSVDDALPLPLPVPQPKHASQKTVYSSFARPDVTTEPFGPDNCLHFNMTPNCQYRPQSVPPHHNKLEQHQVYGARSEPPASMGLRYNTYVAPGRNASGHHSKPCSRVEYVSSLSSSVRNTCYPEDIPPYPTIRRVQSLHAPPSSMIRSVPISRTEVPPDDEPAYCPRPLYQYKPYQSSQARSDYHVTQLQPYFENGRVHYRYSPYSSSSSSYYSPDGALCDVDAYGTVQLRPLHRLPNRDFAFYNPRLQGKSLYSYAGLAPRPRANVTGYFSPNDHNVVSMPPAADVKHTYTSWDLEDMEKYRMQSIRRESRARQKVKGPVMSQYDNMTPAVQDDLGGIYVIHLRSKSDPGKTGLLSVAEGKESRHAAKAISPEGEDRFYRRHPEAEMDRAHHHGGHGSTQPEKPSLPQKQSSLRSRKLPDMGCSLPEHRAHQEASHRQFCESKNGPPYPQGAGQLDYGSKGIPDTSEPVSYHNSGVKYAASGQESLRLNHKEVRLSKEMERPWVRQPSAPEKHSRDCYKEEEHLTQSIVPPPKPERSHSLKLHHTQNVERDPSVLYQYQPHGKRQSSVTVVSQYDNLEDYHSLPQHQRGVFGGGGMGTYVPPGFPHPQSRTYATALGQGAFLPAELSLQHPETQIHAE
# UniProt P05166, sequence (P05166 whole entry, one chain of several): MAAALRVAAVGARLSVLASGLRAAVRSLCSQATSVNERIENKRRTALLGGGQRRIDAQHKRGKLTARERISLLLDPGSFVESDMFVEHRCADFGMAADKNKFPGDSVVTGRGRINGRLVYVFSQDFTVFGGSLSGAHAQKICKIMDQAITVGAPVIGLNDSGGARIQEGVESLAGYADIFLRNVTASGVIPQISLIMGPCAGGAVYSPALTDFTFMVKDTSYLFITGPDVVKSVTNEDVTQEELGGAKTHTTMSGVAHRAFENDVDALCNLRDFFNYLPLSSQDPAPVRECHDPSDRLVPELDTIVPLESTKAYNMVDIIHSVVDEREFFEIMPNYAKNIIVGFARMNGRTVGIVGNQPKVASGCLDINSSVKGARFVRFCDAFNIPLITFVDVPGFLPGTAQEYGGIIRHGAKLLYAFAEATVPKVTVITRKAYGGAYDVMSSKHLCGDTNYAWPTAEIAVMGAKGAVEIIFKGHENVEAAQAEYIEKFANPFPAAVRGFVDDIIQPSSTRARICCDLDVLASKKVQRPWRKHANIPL
# UniProt Q07955, sequence (Q07955 whole entry, one chain of several): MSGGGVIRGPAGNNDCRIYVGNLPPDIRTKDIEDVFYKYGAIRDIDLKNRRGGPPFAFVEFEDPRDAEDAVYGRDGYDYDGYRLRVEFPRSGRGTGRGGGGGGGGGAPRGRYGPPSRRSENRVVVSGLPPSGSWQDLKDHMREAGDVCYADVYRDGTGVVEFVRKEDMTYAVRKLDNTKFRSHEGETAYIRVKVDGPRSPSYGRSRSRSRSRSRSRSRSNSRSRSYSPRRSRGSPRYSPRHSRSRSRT
# UniProt O43772, sequence (O43772 whole entry): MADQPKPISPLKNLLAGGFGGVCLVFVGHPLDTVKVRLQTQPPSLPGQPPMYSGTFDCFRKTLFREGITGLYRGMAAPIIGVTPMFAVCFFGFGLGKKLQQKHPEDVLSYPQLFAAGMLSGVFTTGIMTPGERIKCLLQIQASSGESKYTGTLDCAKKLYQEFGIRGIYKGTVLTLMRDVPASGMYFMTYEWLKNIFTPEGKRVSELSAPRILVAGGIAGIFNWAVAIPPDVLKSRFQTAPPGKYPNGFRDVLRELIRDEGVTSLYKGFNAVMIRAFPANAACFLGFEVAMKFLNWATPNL
# UniProt P08575, sequence (P08575 whole entry, one chain of several): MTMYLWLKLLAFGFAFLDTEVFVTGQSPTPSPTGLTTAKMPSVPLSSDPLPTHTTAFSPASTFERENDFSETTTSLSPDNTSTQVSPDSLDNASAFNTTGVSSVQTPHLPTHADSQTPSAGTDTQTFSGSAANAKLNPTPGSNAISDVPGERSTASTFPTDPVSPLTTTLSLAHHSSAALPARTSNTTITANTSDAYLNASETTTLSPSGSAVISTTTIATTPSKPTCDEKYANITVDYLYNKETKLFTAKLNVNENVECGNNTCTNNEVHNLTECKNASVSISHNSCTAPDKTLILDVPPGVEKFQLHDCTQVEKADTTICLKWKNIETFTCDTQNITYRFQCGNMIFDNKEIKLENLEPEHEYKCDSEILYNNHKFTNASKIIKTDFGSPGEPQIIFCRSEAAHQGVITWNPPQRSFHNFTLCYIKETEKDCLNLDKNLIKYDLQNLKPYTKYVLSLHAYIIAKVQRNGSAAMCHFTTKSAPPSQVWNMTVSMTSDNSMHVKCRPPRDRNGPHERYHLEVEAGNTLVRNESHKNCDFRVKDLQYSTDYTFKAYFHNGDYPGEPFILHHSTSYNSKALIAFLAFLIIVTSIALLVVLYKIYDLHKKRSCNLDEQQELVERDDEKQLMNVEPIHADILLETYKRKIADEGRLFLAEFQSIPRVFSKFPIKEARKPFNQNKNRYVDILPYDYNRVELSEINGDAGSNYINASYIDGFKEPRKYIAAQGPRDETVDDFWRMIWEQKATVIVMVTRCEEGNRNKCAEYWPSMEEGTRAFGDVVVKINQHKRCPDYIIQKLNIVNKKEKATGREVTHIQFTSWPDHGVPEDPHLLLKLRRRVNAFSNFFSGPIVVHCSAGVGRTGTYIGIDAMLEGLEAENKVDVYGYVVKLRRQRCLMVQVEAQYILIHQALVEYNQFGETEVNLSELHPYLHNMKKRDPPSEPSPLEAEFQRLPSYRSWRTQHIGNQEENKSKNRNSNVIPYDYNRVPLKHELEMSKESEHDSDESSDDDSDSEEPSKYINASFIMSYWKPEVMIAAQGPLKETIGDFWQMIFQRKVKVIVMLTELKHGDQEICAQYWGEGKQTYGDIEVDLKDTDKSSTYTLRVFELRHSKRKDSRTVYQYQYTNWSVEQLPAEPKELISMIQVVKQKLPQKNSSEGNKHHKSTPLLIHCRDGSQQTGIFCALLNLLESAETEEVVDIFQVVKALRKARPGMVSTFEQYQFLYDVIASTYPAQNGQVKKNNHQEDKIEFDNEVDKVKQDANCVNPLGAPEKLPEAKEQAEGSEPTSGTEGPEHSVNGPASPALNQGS
# UniProt O43678, sequence (O43678 whole entry): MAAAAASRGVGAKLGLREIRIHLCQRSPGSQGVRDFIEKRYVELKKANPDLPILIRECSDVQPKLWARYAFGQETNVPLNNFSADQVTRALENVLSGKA
# UniProt Q9UI95, sequence (Q9UI95 whole entry, one chain of several): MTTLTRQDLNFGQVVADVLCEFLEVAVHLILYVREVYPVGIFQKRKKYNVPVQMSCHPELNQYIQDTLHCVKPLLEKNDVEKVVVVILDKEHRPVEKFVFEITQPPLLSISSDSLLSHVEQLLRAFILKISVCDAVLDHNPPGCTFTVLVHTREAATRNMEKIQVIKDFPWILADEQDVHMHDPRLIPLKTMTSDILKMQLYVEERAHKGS
# UniProt Q9BRQ6, sequence (Q9BRQ6 whole entry, one chain of several): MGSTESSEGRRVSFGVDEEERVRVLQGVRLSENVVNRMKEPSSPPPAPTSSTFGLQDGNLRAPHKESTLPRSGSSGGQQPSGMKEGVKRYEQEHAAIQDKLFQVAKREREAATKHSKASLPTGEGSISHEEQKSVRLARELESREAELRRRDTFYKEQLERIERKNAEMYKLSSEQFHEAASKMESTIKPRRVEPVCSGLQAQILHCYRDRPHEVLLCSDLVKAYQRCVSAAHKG
Target,NP40-soluble protein abundance (concentration: 1mM),NP40-soluble protein abundance (concentration: 2mM),NP40-soluble protein abundance (concentration: 4mM),NP40-soluble protein abundance (concentration: 6mM),NP40-soluble protein abundance (concentration: 8mM),NP40-soluble protein abundance (concentration: 10mM)
B1AJY7|O75832 (UniProt O75832),1 ± 0.082,0.973 ± 0.031,0.955 ± 0.065,0.977 ± 0.076,0.947 ± 0.056,0.863 ± 0.043
E7EX59|E9PDR0|P05166|P05166-2|E7EUY3 (UniProt P05166),0.992 ± 0.049,0.971 ± 0.02,0.968 ± 0.012,0.973 ± 0.046,0.998 ± 0.033,0.979 ± 0.03
C9JLB7|Q96HP4 (UniProt Q96HP4),1.09 ± 0.083,1.1 ± 0.1,1.06 ± 0.075,1.12 ± 0.17,1.17 ± 0.14,1.05 ± 0.042
A0A0B4J1Z1|C9JAB2|Q16629|Q16629-2|Q16629-3|Q16629-4 (UniProt Q16629),1.7 ± 0.28,1.77 ± 0.28,1.89 ± 0.28,2.04 ± 0.31,1.98 ± 0.38,2.09 ± 0.36
I3L0L6|Q9H6Y7 (UniProt Q9H6Y7),0.901 ± 0.033,0.93 ± 0.016,0.896 ± 0.051,0.962 ± 0.064,0.921 ± 0.066,0.864 ± 0.065
B1AK44|Q9UI95 (UniProt Q9UI95),0.999 ± 0.022,0.937 ± 0.037,0.978 ± 0.024,1.01 ± 0.087,1.05 ± 0.086,0.993 ± 0.059
J3KNW7|Q9Y592|Q9Y592-2 (UniProt Q9Y592),1.06 ± 0.072,0.9299 ± 0.0068,1.02 ± 0.032,1.04 ± 0.028,1.07 ± 0.062,0.993 ± 0.077
J3QTA6|Q9BRQ6 (UniProt Q9BRQ6),0.958 ± 0.12,0.921 ± 0.073,0.897 ± 0.087,0.925 ± 0.13,0.918 ± 0.093,0.874 ± 0.067
E5RFJ1|Q96MF7 (UniProt Q96MF7),1.04 ± 0.053,1.04 ± 0.012,1.03 ± 0.017,1.09 ± 0.036,1.01 ± 0.018,1 ± 0.034
M0R042|P04350 (UniProt P04350),1.01 ± 0.089,0.962 ± 0.037,1.02 ± 0.034,0.934 ± 0.058,1.02 ± 0.018,0.955 ± 0.071
TRIM38 (UniProt O00635),0.949 ± 0.053,1 ± 0.018,0.988 ± 0.041,0.955 ± 0.046,0.986 ± 0.034,0.993 ± 0.045
A0A0A0MRR7|P09234 (UniProt P09234),1.34 ± 0.087,1.39 ± 0.078,1.56 ± 0.062,1.87 ± 0.2,1.83 ± 0.041,1.84 ± 0.1
K7ELH7|K7ENE2|Q8IVV7 (UniProt Q8IVV7),1.04 ± 0.13,0.979 ± 0.11,1 ± 0.032,0.867 ± 0.075,0.931 ± 0.094,0.92918 ± 9.2e-06
A0A0A0MT22|M9MML4|P08575|P08575-2|X6R433 (UniProt P08575),0.946 ± 0.026,0.9679 ± 0.0084,0.9321 ± 0.0056,0.967 ± 0.014,0.918 ± 0.018,0.943 ± 0.036
K7ES61|Q9BYD3 (UniProt Q9BYD3),1.02 ± 0.079,0.942 ± 0.099,0.907 ± 0.091,0.827 ± 0.14,0.892 ± 0.19,0.895 ± 0.17
DNAJC13 (UniProt O75165),1.15 ± 0.024,1.29 ± 0.095,1.3 ± 0.043,1.35 ± 0.12,1.68 ± 0.12,1.73 ± 0.22
M0QZM1|M0R019|P52272|P52272-2 (UniProt P52272),0.988 ± 0.037,0.999 ± 0.016,1.01 ± 0.032,1.07 ± 0.014,1.04 ± 0.019,1.06 ± 0.024
UniProt O14524,0.824 ± 0.11,0.887 ± 0.1,0.841 ± 0.017,0.899 ± 0.066,0.872 ± 0.029,0.896 ± 0.036
H7C5U8|Q9P0M9 (UniProt Q9P0M9),1.12 ± 0.16,0.995 ± 0.22,0.923 ± 0.19,0.944 ± 0.29,0.902 ± 0.19,0.894 ± 0.24
D0EV57|P01889|P10321|P13746-2|P16188|P30493|P30499|P30504|P30505|P30508|P30685|Q29865|Q29963|Q5SRN5|Q6DU44|Q8MH48|A0A140T912|E9PIB1|O19617|Q29940|Q29718 (UniProt Q29718+Q29940+E9PIB1+Q8MH48+Q6DU44+Q5SRN5+D0EV57+P01889+P10321+P30505+P13746+P30499+P16188+P30493+Q29865+P30504+P30508+P30685+O19617+Q29963),0.961 ± 0.026,0.9786 ± 0.0089,0.9485 ± 0.0059,0.977 ± 0.013,0.949 ± 0.022,0.96 ± 0.015
A0A0B4J220 (UniProt E9PRG8),1.02 ± 0.028,1.11 ± 0.066,1.27 ± 0.17,1.31 ± 0.091,1.42 ± 0.27,1.56 ± 0.23
NDUFA2 (UniProt O43678),0.882 ± 0.1,0.874 ± 0.16,0.924 ± 0.1,0.985 ± 0.21,0.876 ± 0.081,0.835 ± 0.13
F8W057|Q9GZN1|Q9GZN1-2 (UniProt Q9GZN1),1.07 ± 0.034,1.11 ± 0.034,1.1 ± 0.065,1.03 ± 0.089,1.2 ± 0.028,1.17 ± 0.089
F5H527|Q76I76 (UniProt Q76I76),0.984 ± 0.012,1 ± 0.016,0.993 ± 0.03,0.997 ± 0.013,0.978 ± 0.037,0.995 ± 0.062
UniProt A7KAX9|A7KAX9-2,0.937 ± 0.054,0.91 ± 0.046,0.908 ± 0.0074,0.907 ± 0.024,0.904 ± 0.04,0.941 ± 0.018
B1AKN5|B1AKN7|B1AKN8|Q12857|Q12857-3|Q12857-4|B1AKN6|S4R3K4|Q12857-2 (UniProt Q12857),1.22 ± 0.072,1.08 ± 0.11,1.12 ± 0.081,1.21 ± 0.13,0.995 ± 0.072,1.13 ± 0.033
SLC25A20 (UniProt O43772),0.918 ± 0.088,0.945 ± 0.037,0.943 ± 0.012,0.822 ± 0.099,0.884 ± 0.028,0.974 ± 0.0095
E9PB61|Q86V81 (UniProt Q86V81),1.04 ± 0.094,1.09 ± 0.07,1.22 ± 0.13,1.44 ± 0.15,1.53 ± 0.13,1.66 ± 0.24
F5GWN5|O00750 (UniProt O00750),0.994 ± 0.022,1.03 ± 0.025,1.05 ± 0.013,1.02 ± 0.039,1.03 ± 0.028,1.03 ± 0.051
J3KTL2|Q07955 (UniProt Q07955),1.41 ± 0.16,1.53 ± 0.14,1.7 ± 0.11,1.93 ± 0.19,1.89 ± 0.097,1.98 ± 0.093

# — the supplement of paper PMC6411743
